# Most compounds without a hit are left out; they make up all but 2.4% or so of the library.
# Pol kappa inh-1: qHTS for Inhibitors of Polymerase Kappa. 400,000 tested, 0.53% active. Potency, µM (series often up to 107 µM), for inactives: top-dose activity, negative = inhibition, actives largely listed as inhibitors. purified Pol kappa, fluorescent DNA synthesis assay, 10 min; further: on the % scale 0 is the no-effect control and ±100 the full control effect
#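 Readout: fluorescence, taken kinetically at 0 and 10 min. Conditions: 10 nM Pol kappa, 15 min RT compound preincubation, 50 nM substrate final. Controls: enzyme-free buffer wells.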
# POLB inh: qHTS Assay for Inhibitors of DNA Polymerase Beta | P06746 | Pol beta primer extension/strand displacement, fluorescence kinetic | Potency, µM (doses to about 114 µM), for inactives: at the highest dose activity change, negative = inhibition, usual class: inhibitors | 340,000 tested, 1.3% active; further: on the % scale 0 is the no-effect control and ±100 the full control effect
#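 Enzyme-only controls used 10 nM Pol beta; buffer lacking enzyme served as negative control. Compound preincubated 15 min, then 50 nM substrate added; 0 and 10 min reads at room temperature.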
# TDP1 block: qHTS Assay for Inhibitors of Tyrosyl-DNA Phosphodiesterase (TDP1); recombinant TDP1, AlphaScreen DNA substrate cleavage; Potency, µM (series often up to 130 µM), for inactives: at the top dose activity change, negative = inhibition, hits mostly inhibitors; 350,000 tested, 0.28% active; further: on the % scale 0 is the no-effect control and ±100 the full control effect; nearly all actives have a fitted effect of over 40% in size
#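 Recombinant E. coli-expressed Tdp1 (1 nM) preincubated with compound 15 min at RT, then 5'-biotin/3'-phosphotyrosine-FITC DNA substrate (15 nM) added for 5 min. AlphaScreen beads (10 ug/ml) added, 10 min RT; tyrosine-FITC cleavage read as signal loss.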
# Pol eta inh-1: qHTS for Inhibitors of Polymerase Eta | recombinant Pol eta, fluorescent DNA replication assay | DNA polymerase eta (Homo sapiens), Q9Y253 | AID 588591, 2011 | 390,000 tested, 1.2% active | Potency, µM (titrated, usually from 114 µM), inactives show at the highest dose activity change, negative = inhibition, hits mostly inhibitors; further: on the % scale 0 is the no-effect control and ±100 the full control effect
# Target sequence (Q9Y253 whole entry, looked up): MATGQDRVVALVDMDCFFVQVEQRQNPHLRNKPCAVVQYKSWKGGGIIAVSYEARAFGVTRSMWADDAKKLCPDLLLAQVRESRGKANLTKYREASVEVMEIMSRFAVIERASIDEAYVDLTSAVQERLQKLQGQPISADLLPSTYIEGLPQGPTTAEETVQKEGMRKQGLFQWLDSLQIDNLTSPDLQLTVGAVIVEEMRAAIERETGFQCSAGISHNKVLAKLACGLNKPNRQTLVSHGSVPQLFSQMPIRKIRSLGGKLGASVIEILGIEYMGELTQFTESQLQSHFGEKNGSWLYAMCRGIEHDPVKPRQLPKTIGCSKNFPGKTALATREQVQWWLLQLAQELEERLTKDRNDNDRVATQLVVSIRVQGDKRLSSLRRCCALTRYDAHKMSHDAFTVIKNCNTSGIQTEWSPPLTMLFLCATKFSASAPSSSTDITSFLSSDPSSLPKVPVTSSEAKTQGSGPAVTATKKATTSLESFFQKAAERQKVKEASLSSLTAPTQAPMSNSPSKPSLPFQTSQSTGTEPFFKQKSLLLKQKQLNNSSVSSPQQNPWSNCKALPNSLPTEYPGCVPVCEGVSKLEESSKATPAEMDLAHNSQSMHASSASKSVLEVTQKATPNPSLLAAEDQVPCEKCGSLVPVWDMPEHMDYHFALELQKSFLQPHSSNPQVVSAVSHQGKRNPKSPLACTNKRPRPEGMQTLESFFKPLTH
#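 Pol eta (10 nM) was preincubated with compounds for 15 min at room temperature, after which fluorescent replication substrate (50 nM final) was added to start the reaction. Fluorescence was read kinetically at 0 and 10 min.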
# Pol iota inh: qHTS for Inhibitors of Polymerase Iota; DNA polymerase iota (Homo sapiens), Q9UNA4; Pol iota fluorescent replication assay, 10 min; Potency, µM (series often up to 115 µM), inactives show at the highest dose activity, negative = inhibition, hits mostly inhibitors; 390,000 tested, 1% active; AID 588590, 2011
#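 Pol iota at 10 nM preincubated 15 min with compounds at room temperature; reaction started with fluorescent substrate, 50 nM final. Fluorescence read kinetically at 0 and 10 min; buffer-only wells as negative control.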
# FEN1 inhibitor: qHTS Assay for the Inhibitors of Human Flap endonuclease 1 (FEN1); P39748; Recombinant FEN1 flap cleavage, fluorescence, 15 min; Potency, µM (highest dose often 114 µM), inactives show at the highest dose activity change, negative = inhibition, actives largely listed as inhibitors; 390,000 tested, 0.35% active; further: on the % scale 0 is the no-effect control and ±100 the full control effect; nearly all actives have a fitted effect of over 65% in size
#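 Steps: FEN1 (10 nM) dispensed; compound added by pin tool; 15 min at room temperature; substrate added to 50 nM final; reads at 0 min and 15 min; data normalized and fitted (four-parameter Hill).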
# Pol kappa inh-2: qHTS for Inhibitors of Polymerase Kappa: Confirmatory Assay for Cherry-picked Compounds; shares compounds with Pol eta inh-1; purified Pol-kappa, fluorescent strand-displacement substrate; 920 tested, 76% active; Potency, µM, hits mostly inhibitors
# Pol eta inh-2: qHTS for Inhibitors of Polymerase Eta: Confirmatory Assay for Cherry-picked Compounds; shares compounds with Pol eta inh-1; Pol eta primer extension, TAMRA/BHQ fluorescence, 10 min; Potency, µM, most hits filed as inhibitors; 2,600 tested, 64% active
# The depositor's hits bear a star; ? = inconclusive; . = not tested or not shown; [ ] = dose if it differs, or a comment. The call rests on the fitted dose curve; in most records, active means well fitted curve in the direction sought with a large enough effect; inconclusive means small, poorly fitted or top-dose-only effect, or another doubt; inactive means no such curve, though single readings can be large; an effect the other way counts as inactive or inconclusive. Potency means the concentration at half of the fitted maximal effect.
SMILES,Pol kappa inh-1,POLB inh,TDP1 block,Pol eta inh-1,Pol iota inh,FEN1 inhibitor,Pol eta inh-2,others
CCCCCCCCn1c2c(c(=N)c3ccccc31)CCC2,-4%,6%,0%,-16%,86%,-14%,.,
Cc1ccc(S(=O)(=O)NN2C(=O)/C(=C/c3cccs3)SC2=S)cc1,-12%,0%,5%,-3%,-10%,-2%,.,
O=C(CN1C(=O)N/C(=C\c2cccn2-c2cccc(C(=O)O)c2)C1=O)Nc1ccccc1F,.,.,-7%,.,.,.,.,
O=C(O)c1ccc(/C=C2\COc3ccccc3C2=O)cc1,2%,10%,-2%,?,?,1%,?,
CC1CCN(S(=O)(=O)c2ccc3c(c2)C(Cl)(Cl)C(=O)N3)CC1,.,.,.,32µM*,.,.,?,
CCOc1ccccc1NC(=O)CCS(=O)(=O)c1ccc(Br)cc1,?,10µM*,.,18µM*,18µM*,-11%,24*,
Cc1ccc2cc(N)ccc2n1,3%,?,0%,-4%,92%,-2%,.,
NC(=O)N/N=C/c1ccc(-c2ccc([N+](=O)[O-])cc2)o1,-4%,0%,-4%,-4%,4%,-8%,.,
Cc1cc(C)cc(-n2c(SCC(=O)N3CCCCC3)nc3c([nH]c4ccccc43)c2=O)c1,-4%[60.1 µM],26%,-5%,4%,13%,-1%,.,
Cc1c(Cl)cnc(NC(=O)COC(=O)CNC(=O)c2ccccc2)c1Cl,-31%,.,-6%,50µM*,-16%,-22%,?,Pol kappa inh-2=?
CC(=O)Nc1ccc2nc3c(=O)n(C)c(=O)n(C)c3nc2c1,?,?,.,35µM*,10µM*,?,85*,
O=C1c2ccccc2C(=O)N1c1ccc2ccccc2n1,.,.,1%,.,.,.,.,
COCCCNC(=O)Cn1c(=O)n(-c2ccc(C)c(C)c2)c(=O)c2c3c(sc21)CCCCC3,1%,-1%,-2%,-4%,14%,23%,.,
O=C(c1nc2ccc(Cl)cn2c1CN1CCC(CO)CC1)N1CCc2ccccc2C1,0%,7%,3%,-18%,28%,6%,.,
CC1(C)OC(C)(C)/C(=C/Nc2ccc(O)cc2)C1=O,-28%,?,5%,18µM*,?,-1%,?,Pol kappa inh-2=?
O=C(O)/C=C/c1ccc(S(=O)(=O)Nc2ccc(C(=O)NCC(=O)O)cc2)cc1,?,-16%,-5%,18µM*,?,6%,?,
Cc1cccc(NC(=O)c2cc(-c3ccco3)nc3ccccc23)n1,-4%,20%,-4%,-17%,-6%,-5%,.,
CSc1nnc(-c2ccccc2)c(-c2ccccc2)n1,-17%,11%,-1%,-19%,-12%,10%,.,
Cc1ccc(S(=O)(=O)N2[C@@H](c3cccc(Cl)c3)C(C(=O)O)=CC[C@H]2c2ccc(C(C)C)cc2)cc1,?,.,-13%,89µM*,?,-9%,.,Pol kappa inh-2=?
Cn1cc(S(=O)(=O)N2CCCC2)cc1C(=O)O,-24%,.,.,22µM*,?,-4%,.,Pol kappa inh-2=?
Cc1cc(O)c(Oc2cc(C)cc(O)c2O)c(O)c1,22µM*,3.5µM*,4%,22µM*,40µM*,50µM*,38*,
C=CCn1c(SCC(=O)c2ccc(O)c(O)c2)nnc1-c1cccc(C)c1,45µM*,.,0%,16µM*,79µM*,-4%,?,
Cc1nnc(SCc2nc3sc(C(=O)O)c(C)c3c(=O)[nH]2)s1,89µM*,0%,?,22µM*,20µM*,?,43*,
Cc1cccc(-c2cc3nc(C)cc(NCCCN(C)C)n3n2)c1,?,?,3%,-15%,6%,-22%,.,
COc1ccc(NC(=O)CSc2cn(CCNC(=O)c3c(F)cccc3F)c3ccccc23)cc1,-15%,4%,5%,-8%,-9%,3%,.,
SMILES,Pol kappa inh-1,POLB inh,TDP1 block,Pol eta inh-1,Pol iota inh,FEN1 inhibitor,Pol eta inh-2,others
CCCCN(CCC#N)c1ccc(/C=C/c2ccnc3ccccc23)cc1,-2%,.,.,.,-21%,-10%,.,
N#Cc1cc(C(=O)c2cc(F)ccc2O)cn(-c2nccs2)c1=O,?,18µM*,7%,28µM*,?,?,?,
COc1ccc(-c2cc(C(=O)Nc3c(C)nn(Cc4ccccc4C)c3C)no2)cc1,6%,21%,2%,-5%,7%,-14%,.,
CCOc1ccc(-c2ccc(SCC(=O)Nc3nnc(CC)s3)nn2)cc1,-14%,-3%,2%,-9%,80%,-3%,.,
Cc1ccc(-c2csc3ncn(CC#N)c(=O)c23)cc1,-10%[60.1 µM],?,2%,?,17%,-20%,.,
O=C(NCc1ccccn1)c1ccc(Cn2c(=S)[nH]c3ccc(Br)cc3c2=O)cc1,-2%,-25%,-2%,-7%,180%,-7%,.,
Cc1ccc(OCC(=O)O)c(O)c1,0%,.,.,-5%,3%,3%,.,
Cc1ccc(-c2noc(-c3cccnc3NCc3ccc(Cl)cc3)n2)cc1,-11%,?,6%,-19%,7%,-3%,.,
O=C(O)c1ccc(CNc2ccccc2C(=O)O)cc1,?,11µM*,-7%,?,?,-4%,?,
CC1=C(C(=O)O)N2C(=O)C(NC(=O)c3nn(C)c(C)c3Cl)C2SC1 (stereo not given),-26%,9%,-10%,32µM*,?,1%,48*,Pol kappa inh-2=42*
Cc1ccc(/C=C/c2nc3ccccc3n2S(=O)(=O)c2cccc(Cl)c2)cc1,-5%[60.1 µM],-12%,1%,-8%,-28%,-14%,.,
COc1ccc(OCC(=O)N/N=C/c2cccn2-c2cccc(C(=O)O)c2)cc1,79µM*,.,.,5µM*,10µM*,5%,30*,Pol kappa inh-2=21*

# High-throughput results (PubChem BioAssay)
